Source: PubChem BioAssay (NCATS)
Records with an inconclusive call do not appear. The source made the active and inactive calls. The call rests on the fitted dose curve; in most records, active means well fitted cell-killing curve with a large enough effect; inconclusive means small, poorly fitted or top-dose-only effect, or effect the other way; inactive means flat fitted curve, though single readings scatter.

Assays:
Test in all cases: Primary qHTS to identify gynecologic anti-cancer compounds using libraries of approved drugs and bioactive compounds (AID 1345084); further: nearly all actives have a fitted effect of over 55% in size
Conditions in all cases: Gynecologic cancer cell panel viability, ATPlite luminescence, 48 h; series mostly up to 57.5 µM
[1] = tested on: JEG-3
In short: (§1)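 Five-concentration response, 48 h; readout is ATP-driven luciferase luminescence.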

[2] = tested on: OV90
In short: as §1

[3] = tested on: PA-1
In short: as §1

[4] = tested on: SKOV3
In short: as §1

[5] = tested on: Tov-21-G
In short: as §1

[6] = tested on: Tov112D
In short: as §1
On the % scale 0 is the no-effect control and ±100 the full control effect.

CCC(C)(O)C(O)C(=O)OCc1ccc(O[C@@H]2O[C@H](CO)[C@@H](O)[C@H](O)[C@H]2O)cc1 (some centres undefined)
inactive: Potency [1] | Potency [2] | Potency [3] | Potency [4] | Potency [5] | Potency [6]

CCOC(=O)[C@H](CCc1ccccc1)CC1(C(=O)N[C@H]2CCc3ccccc3N(CC(=O)O)C2=O)CCCC1
inactive: Potency [1] | Potency [2] | Potency [3] | Potency [4] | Potency [5] | Potency [6]

COc1cccc(-c2ccc([C@@H](Oc3cc(-c4ccc(C[C@H](N)C(=O)O)cc4)nc(N)n3)C(F)(F)F)cc2)c1
inactive: Potency [1] | Potency [2] | Potency [3] | Potency [4] | Potency [5] | Potency [6]

COc1c(C)c(C(=O)c2ccc(N)c(C(=O)O)c2)n2ccccc12
inactive: Potency [1] | Potency [2] | Potency [3] | Potency [4] | Potency [5] | Potency [6]

COc1c2c(c(C)c3c1C(=O)OC3)O[C@@]1(C)C[C@@H](O)[C@]34O[C@](OC)(CC[C@]3(C)[C@H]1C2)OC4(C)C
inactive: Potency [1] | Potency [2] | Potency [3] | Potency [4] | Potency [5] | Potency [6]

COc1cc2c(cc1OC)CN(C(=O)[C@@H](NCc1ccncc1)C(C)(C)C)CC2
inactive: Potency [1] | Potency [2] | Potency [3] | Potency [4] | Potency [5] | Potency [6]

COC(=O)C1=CO[C@@H](O[C@@H]2O[C@H](CO)[C@@H](O)[C@H](O)[C@H]2O)[C@@H]2[C@@H](C)[C@@H](O)C[C@H]12
inactive: Potency [1] | Potency [2] | Potency [3] | Potency [4] | Potency [5] | Potency [6]

CC1(C)CC[C@]2(C(=O)O)CC[C@]3(C)C(=CCC4[C@@]5(C)C[C@H](O)[C@H](O[C@@H]6OC[C@H](O)[C@H](O)[C@H]6O)[C@@](C)(CO)C5CC[C@]43C)[C@@H]2C1 (some centres undefined)
inactive: Potency [1] | Potency [2] | Potency [3] | Potency [4] | Potency [5] | Potency [6]

CC(C)=CCc1ccc(Oc2c(O)cc(C)cc2CO)c(C(=O)O)c1O
inactive: Potency [1] | Potency [2] | Potency [3] | Potency [4] | Potency [5] | Potency [6]

C[C@@H]1CCC2C(C)(C)[C@H](O)CC[C@]2(C)[C@@]12Cc1c(O)cc3c(c1O2)CN(CCO)C3=O (some centres undefined)
inactive: Potency [1] | Potency [2] | Potency [3] | Potency [4] | Potency [5] | Potency [6]

CC1CCC2C(C)(C)C(O)CCC2(C)C12Cc1c(O)cc3c(c1O2)CN=C3N (centres undefined)
inactive: Potency [1] | Potency [2] | Potency [3] | Potency [4] | Potency [5] | Potency [6]

CC1CC(O)CC(C)(C)C1(O)CCO (centres undefined)
inactive: Potency [1] | Potency [2] | Potency [3] | Potency [4] | Potency [5] | Potency [6]

CC(C)CC(=O)OC[C@H]1O[C@@](COC(=O)CC(C)C)(O[C@H]2O[C@H](CO)[C@@H](O)[C@H](O)[C@H]2OC(=O)CC(C)C)[C@@H](OC(=O)CC(C)C)[C@@H]1O
inactive: Potency [1] | Potency [2] | Potency [3] | Potency [4] | Potency [5] | Potency [6]

CCC[C@@H]1C[C@@H](C(=O)N[C@H](C(C)Cl)[C@H]2O[C@H](SC)[C@H](O)[C@@H](O)[C@H]2O)N(C)C1 (some centres undefined)
inactive: Potency [1] | Potency [2] | Potency [3] | Potency [4] | Potency [5] | Potency [6]

O=C(C1CC1)N1CC[C@@H](Cc2n[nH]c(=O)n2-c2ccc(-c3ccc4occc4c3)cc2)C1
inactive: Potency [1] | Potency [2] | Potency [3] | Potency [4] | Potency [5] | Potency [6]

COc1ccc(/C=C/C(=O)O[C@@H]2[C@@H](O)[C@H](C)O[C@@H](OC3C4C=COC(O[C@@H]5O[C@H](CO)[C@@H](O)[C@H](O)[C@H]5O)C4C4(CO)OC34)[C@@H]2O)cc1OC (some centres undefined)
inactive: Potency [1] | Potency [2] | Potency [3] | Potency [4] | Potency [5] | Potency [6]

C=CCc1ccc(O[C@@H]2O[C@H](CO[C@@H]3O[C@H](CO)[C@@H](O)[C@H](O)[C@H]3O)[C@@H](O)[C@H](O)[C@H]2O)c(O)c1
inactive: Potency [1] | Potency [2] | Potency [3] | Potency [4] | Potency [5] | Potency [6]

O=C(/C=C/c1ccc(O)cc1)O[C@H]1[C@@H]2C=CO[C@@H](O[C@@H]3O[C@H](CO)[C@@H](O)[C@H](O)[C@H]3O)[C@@H]2[C@@]2(CO)O[C@@H]12
inactive: Potency [1] | Potency [2] | Potency [3] | Potency [4] | Potency [5] | Potency [6]

C=C1CCC2[C@@](C)(C=O)CCC[C@]2(C)[C@H]1CC/C(C)=C/CO (some centres undefined)
inactive: Potency [1] | Potency [2] | Potency [3] | Potency [4] | Potency [5] | Potency [6]

CC12CCC3C(C)(C)C(O)CCC3(C)C1Cc1c(oc(C(=O)O)cc1=O)O2 (centres undefined)
inactive: Potency [1] | Potency [2] | Potency [3] | Potency [4] | Potency [5] | Potency [6]

N#Cc1ccc2[nH]c(O)c(-c3ccc(CN4CCOCC4)cn3)c2c1
inactive: Potency [1] | Potency [2] | Potency [3] | Potency [4] | Potency [5] | Potency [6]

CC(=O)NC(C(=O)OC1CCC(C)(C)C2CC=C3C(=O)OCC3(O)C12C)C(C)C (centres undefined)
inactive: Potency [1] | Potency [2] | Potency [3] | Potency [4] | Potency [5] | Potency [6]

C=C1CCC[C@]2(C)C[C@]3(O)OC(=O)C(C)=C3C[C@@H]12
inactive: Potency [1] | Potency [2] | Potency [3] | Potency [4] | Potency [5] | Potency [6]

CC(C)(O)c1ccc2c(c1)C(O)CC1C(C)(C(=O)O)CCCC21C (centres undefined)
inactive: Potency [1] | Potency [2] | Potency [3] | Potency [4] | Potency [5] | Potency [6]

CC(C)C(=O)c1cn(CC(=O)COc2ccc(Oc3ccccc3)cc2)c2ccc(C(=O)O)cc12
inactive: Potency [1] | Potency [2] | Potency [3] | Potency [4] | Potency [5] | Potency [6]

C=C[C@H]1[C@H](O[C@@H]2O[C@H](CO)[C@@H](O)[C@H](O)[C@H]2O)OC=C2C(=O)OCC[C@]21O
inactive: Potency [1] | Potency [2] | Potency [3] | Potency [4] | Potency [5] | Potency [6]

C=CC(C)(C)C1(CC2NC(=O)C3CCCN3C2=O)C(=O)Nc2cc3c(cc21)C=CC(C)(C)O3 (centres undefined)
inactive: Potency [1] | Potency [2] | Potency [3] | Potency [4] | Potency [5] | Potency [6]

CC1=CC(=O)C2C(C)(C)CCCC2(C)C12CCC1(COC(=O)C1)O2 (centres undefined)
inactive: Potency [1] | Potency [2] | Potency [3] | Potency [4] | Potency [5] | Potency [6]

N#CC1C(=O)Nc2scc(-c3ccc(-c4ccccc4O)cc3)c2C1=O (centres undefined)
inactive: Potency [1] | Potency [2] | Potency [3] | Potency [4] | Potency [5] | Potency [6]

c1ccc(Nc2nc3c(s2)CCCc2[nH]ncc2-3)nc1
inactive: Potency [1] | Potency [2] | Potency [3] | Potency [4] | Potency [5] | Potency [6]

O=C1Nc2ccc(O)cc2O[C@H]1O[C@@H]1O[C@H](CO)[C@@H](O)[C@H](O)[C@H]1O
inactive: Potency [1] | Potency [2] | Potency [3] | Potency [4] | Potency [5] | Potency [6]

CC1(C)NC2N(C1=O)c1ccccc1C2(O)CC(C(=O)O)n1cnc2ccccc2c1=O (centres undefined)
inactive: Potency [1] | Potency [2] | Potency [3] | Potency [4] | Potency [5] | Potency [6]

CCn1cc(C2=NOC(C(=O)Nc3c(C)n(C)n(-c4ccccc4)c3=O)C2)c(C)n1 (centres undefined)
inactive: Potency [1] | Potency [2] | Potency [3] | Potency [4] | Potency [5] | Potency [6]

CC1=CC[C@]2(C(=O)O[C@@H]3O[C@H](CO[C@@H]4O[C@H](CO)[C@@H](O[C@@H]5O[C@@H](C)[C@H](O)[C@@H](O)[C@H]5O)[C@H](O)[C@H]4O)[C@@H](O)[C@H](O)[C@H]3O)CC[C@]3(C)C(CCC4[C@@]5(C)C[C@@H](O)[C@H](O)[C@@](C)(CO)C5CC[C@]43C)C2C1C (some centres undefined)
inactive: activity change, negative = cytotoxicity [1] -1.63% [at 11.6 µM] | activity change, negative = cytotoxicity [2] 6.64% [at 11.6 µM] | activity change, negative = cytotoxicity [3] 10.1% [at 11.6 µM] | activity change, negative = cytotoxicity [4] -2.91% [at 11.6 µM] | activity change, negative = cytotoxicity [5] 4.72% [at 11.6 µM] | activity change, negative = cytotoxicity [6] -1.58% [at 11.6 µM]
